Experimental data taken from PubChem BioAssay AID434962 (The Scripps Research Institute Molecular Screening Center, 2010).
About 1,300 (0.41%) of roughly 320,000 compounds were called active. The sample holds actives, similar compounds and a random draw of the others, so the mix is not that of the screen. Unmarked numbers belong to inactive results.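 How the source made its calls: active means percent inhibition above the average of all tested compounds plus 3 SD, set per screening campaign (cut at about 16% in these data); inactive means the rest.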

The molecules below were run against Insulin-degrading enzyme (Homo sapiens) (UniProt P14735) (assay: human IDE inhibitors in live cells, primary screen, fluorescence polarization, HEK cells, FAbetaB substrate (AID 434962;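 further: IDE supplied by intact live HEK cells; FP after avidin binding of uncleaved biotin substrate so inhibition keeps polarization high; 0% = DMSO wells and 100% = 60 µM reference IDE inhibitor Ii1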)). Settings: FAbetaB cleavage, at 5.59 µM, hits give high values.
Chain of Insulin-degrading enzyme (Homo sapiens) (P14735 whole entry, looked up): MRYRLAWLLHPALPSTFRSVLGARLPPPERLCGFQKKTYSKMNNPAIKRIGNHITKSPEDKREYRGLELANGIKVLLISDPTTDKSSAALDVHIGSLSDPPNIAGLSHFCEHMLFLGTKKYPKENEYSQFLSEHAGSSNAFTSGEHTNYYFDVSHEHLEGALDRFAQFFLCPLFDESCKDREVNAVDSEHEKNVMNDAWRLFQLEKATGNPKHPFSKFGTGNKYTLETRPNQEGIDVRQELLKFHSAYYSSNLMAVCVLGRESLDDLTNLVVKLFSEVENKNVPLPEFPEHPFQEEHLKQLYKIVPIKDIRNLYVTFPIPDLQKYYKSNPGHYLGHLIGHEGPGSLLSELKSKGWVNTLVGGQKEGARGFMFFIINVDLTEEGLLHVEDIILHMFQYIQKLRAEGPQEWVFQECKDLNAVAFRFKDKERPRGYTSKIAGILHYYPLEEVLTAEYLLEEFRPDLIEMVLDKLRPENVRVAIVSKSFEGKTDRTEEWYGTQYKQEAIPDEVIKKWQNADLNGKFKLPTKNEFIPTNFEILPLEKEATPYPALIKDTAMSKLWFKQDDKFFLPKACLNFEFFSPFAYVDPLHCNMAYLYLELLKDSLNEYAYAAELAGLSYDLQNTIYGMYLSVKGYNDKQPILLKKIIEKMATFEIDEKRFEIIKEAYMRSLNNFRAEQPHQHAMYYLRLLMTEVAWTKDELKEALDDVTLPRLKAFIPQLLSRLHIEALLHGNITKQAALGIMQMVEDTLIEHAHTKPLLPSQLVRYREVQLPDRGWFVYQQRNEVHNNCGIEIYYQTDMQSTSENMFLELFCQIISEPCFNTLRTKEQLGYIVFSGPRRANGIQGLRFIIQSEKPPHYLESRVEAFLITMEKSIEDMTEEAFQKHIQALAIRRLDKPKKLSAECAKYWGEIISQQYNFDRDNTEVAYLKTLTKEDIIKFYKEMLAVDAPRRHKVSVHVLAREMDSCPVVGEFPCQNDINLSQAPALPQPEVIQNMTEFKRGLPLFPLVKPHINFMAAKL

SMILES	inhibition
Cc1c(-c2cccc(Cl)c2)nc2ccccc2c1C(=O)OCC(=O)N(C)C1CCS(=O)(=O)C1 (configuration not stated)	18.3% (active)
COc1ccc(NS(=O)(=O)c2ccc(NC(=O)C(C)(C(F)(F)F)C(F)(F)F)cc2)nn1	6.58%
Cc1csc(=O)n1CCC(=O)OCC(=O)NNC(=O)c1ccc(Br)cc1	-2.19%
Cc1ccccc1CN(c1ccc(C(=O)NCC2CCCO2)cc1)S(C)(=O)=O (configuration not stated)	10.1%
CC(C)(C)OC(=O)N[C@H](C(=O)OC(C)(C)C)c1ccc(Br)cc1	2.45%
Cc1ccc(S(=O)(=O)N2CCN(C(=O)COC(=O)CNC(=O)c3ccc(C(C)(C)C)cc3)CC2)c(C)c1	1.73%
CN1C(=O)/C(=C/C=C2\SCCN2C)OC1=S	25.2% (active)
Cc1ccc(NC(=S)NC(=O)c2ccc(-c3ccccc3)cc2)cc1	0.29%
C[n+]1ccc(/C=C/c2c[nH]c3ccccc23)cc1	23.9% (active)
CN(C)/C=C/C(=O)c1cnc2sccn2c1=O	-1.17%
O=C(COC(=O)CCc1ccc(S(=O)(=O)N2CCOCC2)cc1)Nc1cccc(Cl)c1	1.15%
COc1ccc(/C=C2\CCCC3C2=NN(C(=O)c2scnc2C)C3c2ccc(OC)cc2)cc1 (configuration not stated)	-0.54%
Cc1cc(Cl)ccc1OCCCC(=O)NCc1ccccn1	-0.14%
CCc1nn(CCCC(=O)Nc2ccc(C)c(C)c2)c(=O)c2cc3occc3n12	1.46%
Cc1nnc(Sc2nc3c(c(=O)[nH]c(=O)n3C)n2Cc2ccccc2)s1	1.7%
Cc1ccc(Cn2cc(C(=O)NN)c(=O)c3ccc(F)cc32)cc1	0.01%
C=CCOc1cccc(C2C(C(=O)c3ccc(C)o3)=C(O)C(=O)N2c2nnc(C)s2)c1 (configuration not stated)	24% (active)
CCCc1nc(SCC(=O)Nc2ccc(S(=O)(=O)N(C)C)cc2)c2ccccc2n1	38.4% (active)
O=C(C1=C[C@H](c2ccc(C(F)(F)F)cc2)C[C@H](OCc2ccc(CO)cc2)O1)N1CCN(Cc2ccccc2)CC1	-1%
C=CCC1=C/C(=C\c2c(N)n3nc(CC(=O)N4CCOCC4)sc3nc2=O)C=C(OC)C1=O	68.9% (active)
N#C/C(=C\c1ccc(-c2cccc([N+](=O)[O-])c2)o1)C(=O)NCCN1CCOCC1	-0.08%
CCCNC(=O)CSc1nc(Cc2ccccc2)nc2ccccc12	4.52%
Oc1ccc(N=Cc2sc3ccccc3c2Cl)cc1	0.23%

SMILES	inhibition
O=C(c1cccc(Br)c1)N1CCN(C2=NS(=O)(=O)c3ccccc32)CC1	-5.26%
CN(C)Cc1ccc(F)cc1Sc1cc(Cl)ccc1Cl	7.05%
O=C(Oc1ccc(Br)cc1)c1cccnc1	1.44%
NC(=O)NC(=O)CSc1nc2cc([N+](=O)[O-])ccc2n1-c1cccc(C(F)(F)F)c1	-2.07%
COc1cccc(CNC(=O)Cn2c(=O)oc3cc(S(=O)(=O)N4CCCCC4)ccc32)c1	4.33%
O=C(O)/C=C/c1ccc(OCCCF)cc1	-0.17%
CC(=O)NCCc1ccc(S(=O)(=O)N(C)C2CCS(=O)(=O)C2)cc1 (configuration not stated)	-0.05%
C=CCOc1ccccc1NC(=O)CN1C(=O)CNC1=O	-0.94%
C=CCSc1nc2c(c(=O)[nH]c(=O)n2C)n1Cc1ccccc1	-11.6%
O=C(C1=C[C@H](c2coc3ccccc3c2=O)C[C@H](OCc2ccc(CO)cc2)O1)N1CCN(Cc2ccccc2)CC1	18.4% (active)
COc1ccc(CCNC(=O)CC2SC(=Nc3cc(C)cc(C)c3)NC2=O)cc1OC (configuration not stated)	2.28%
CC(=O)Oc1cc2c(C(=O)NCCN3CCOCC3)c(C)oc2c2ccccc12	-2.28%
Cc1cccc(N2CCN(C(=O)c3cccc(N4C(=O)C5C6C=CC(C6)C5C4=O)c3)CC2)c1C (configuration not stated)	44.4% (active)
CCC(=C/c1sc2ccc3ccccc3c2[n+]1C)/C=C1\Sc2ccc3ccccc3c2N1C	50.5% (active)
CCOc1ccc(NC(=O)c2ccc(NC(=O)C3CCCO3)cc2)cc1 (configuration not stated)	3.26%
CN(C(=O)COC(=O)c1ccc(Br)o1)c1c(N)n(Cc2ccccc2)c(=O)[nH]c1=O	5.15%
Cc1ccccc1NC(=O)Cc1nc(COC(=O)c2ccc(C(F)(F)F)cc2)cs1	7.39%
COc1ccc(-c2onc3ccc(C(C)=O)cc23)cc1	-1.49%
CC(C)(C)C(=O)Nc1c(Br)c(C2CC2)nn1-c1ccccc1	0.92%
COc1cccc2cc(C(N)=O)/c(=N\NC(=O)c3ccccc3)oc12	-0.22%
CC1(C)Cc2cccc(OCC(N)=O)c2O1	-2.75%
COc1cccc(-n2c(Cc3cc(=O)[nH]c(=O)[nH]3)nnc2SCC(=O)Nc2ccccc2)c1	2.57%
Brc1ccc(C2=CC(c3ccco3)n3ncnc3N2)cc1 (configuration not stated)	5.82%

SMILES	inhibition
CC(=O)c1ccc(S(=O)(=O)Nc2ccc(-c3ccc4nncn4n3)cc2)cc1	2.89%
CCN(C(=O)CSc1nnnn1-c1ccc(OC)cc1)C1CCS(=O)(=O)C1 (configuration not stated)	-3.64%
COc1ccccc1N(C)C(=O)c1cc(S(=O)(=O)N2CCc3ccccc32)cn1C	-0.28%
CC1=CC2=NC(=O)/C(=C/c3coc4ccccc4c3=O)C(=N)N2O1	62.1% (active)
Cc1cccc(C)c1NC(=O)COC(=O)c1ccccc1O	3.87%
COC(=O)c1sccc1-n1cccc1C(=O)C(=O)N1CCCCC1	-0.4%
CC(NC(=O)C(C)(C)C)C(c1cccs1)N1CCN(Cc2ccccc2)CC1 (configuration not stated)	-2.35%
CCOC(=O)CC1C(=O)NCCN1c1nc2c(C)cccn2c(=O)c1/C=C1\SC(=S)N(C(C)CC)C1=O (configuration not stated)	114% (active)
COC(=O)c1ccc(/C=C/c2c(-c3ccc(OC)cc3)sc3ccccc23)cc1	1.82%
Cc1ccc(C)c(NC(=O)c2cc(-c3cc(C)cc(C)c3O)n[nH]2)c1	-3.27%
O=C(Nc1ccc(O)cc1)c1ccc(NC(=O)c2ccco2)cc1	3.06%
COc1ccc(N=C(C)c2sc3ccccc3c2O)cc1	41.2% (active)
CC(=O)Oc1cccc(C(=O)Nc2ccccc2NC(=O)c2cccc(OC(C)=O)c2)c1	-2.81%
CC(=O)[C@@]12O[C@@H]1C[C@H]1[C@@H]3CC[C@H]4C[C@@H](O)CC[C@]4(C)[C@H]3CC[C@@]12C	0.23%
Cc1ccc(CC(=O)N(C)CC(=O)N(CC(C)C)c2c(N)n(CC(C)C)c(=O)[nH]c2=O)cc1C	-2.63%
CCCC(=O)Nc1c(O)c2ccccc2[nH]c1=O	20.6% (active)
O=C(CSc1ncnc2sccc12)N1CCN(C(=O)c2cccs2)CC1	3.13%
CCCCN(C1CCS(=O)(=O)C1)S(=O)(=O)c1ccc(C(C)C)cc1 (configuration not stated)	5.43%
CCOC(=O)CNC(=O)/C(=C\c1ccc(F)cc1)NC(=O)c1ccccc1	-3%
N#C/C(=C\c1ccc(N2CCOCC2)o1)C(=O)N1CCOCC1	20.9% (active)
COc1cccc(CNC(=O)C2CCCN(c3ncnc4c3nc3n4CCCCC3)C2)c1 (configuration not stated)	8.69%
O=C(OCC(=O)N1CCCCC1)c1ccc(OC(F)(F)F)cc1	7.21%
CC1=CC(C)(C)Nc2ccc(OC(=O)CN3C(=O)C4CCCCC4C3=O)cc21 (configuration not stated)	23.6% (active)

SMILES	inhibition
Cc1c(CN2CC[C@@H](N3CCN(c4ccccn4)CC3)[C@H](O)C2)[nH]c2ccc(F)cc12	-1.68%
O=C(C1CCN(S(=O)(=O)Cc2ccccc2)CC1)N1CCCc2ccccc21	0.11%
CCCCOC(=O)c1ccc(NC(c2ccc(C)cc2)P(=O)(OC)OC)cc1 (configuration not stated)	7.2%
CC1=CC(C)(C)Nc2ccc(OC(=O)C(Cc3ccccc3)N3C(=O)C4CCCCC4C3=O)cc21 (configuration not stated)	-5.52%
N#CCc1ccc(OC(=O)c2cccnc2)cc1	-4.29%
CCOC(=O)N1CCN(C(=O)CSc2nc(=O)n3cccc(C)c3n2)CC1	-1%
CCN1/C(=C\c2ccc3ccccc3[n+]2CC)Sc2cc(C)ccc21	73.9% (active)
Cc1ccc(-c2cc(C(=O)N3CCc4ccccc4C3)no2)cc1	-0.51%
Cc1ccnc(N2CCCC(C(=O)NC3CC3)C2)n1 (configuration not stated)	1.69%
COc1cccc(OC)c1C(=O)Nc1sc2c(c1C(N)=O)CCCC2	0.41%
O=C(CCN1C(=O)COc2ccccc21)NCCCN1CCN(c2ccc(F)cc2)CC1	-5.39%
CCN1/C(=C/c2ccc3ccc(C)cc3[n+]2CC)Sc2ccccc21	31.9% (active)
COc1cc(C(=O)Nc2cc(C(F)(F)F)ccc2-n2cncn2)cc(OC)c1OC	-10.1%
CCN(CC(=O)NCc1ccc(F)cc1)S(=O)(=O)c1ccc(Cl)s1	7.4%
COc1ccc(NS(=O)(=O)c2ccc(NC(=S)NC(=O)/C=C/c3ccc(C)cc3)cc2)nn1	24.2% (active)
O=C(CSc1nnc(CNC(=O)c2ccc(F)cc2)o1)Nc1ccc2c(c1)OCO2	1.15%
Nc1nc(Br)c2ccccc2c1-c1ccc(F)cc1	-4.68%
CCn1c(O)c(N=NC2=NC(=O)CS2)c2cc(C)ccc21	5.14%
O=C(/C=C/c1ccc(OCc2c(F)cccc2Cl)cc1)N1CCOCC1	21.1% (active)
O=C(/C=C/c1ccc(N2CCOCC2)cc1)c1ccccc1	20.5% (active)
CCOc1cc(-c2conc2N)cc(OCC)c1OCC	0.37%
O=C(CCc1nnc(Cc2ccc3c(c2)OCO3)o1)NCCc1ccccc1Cl	0.48%
CS(=O)(=O)N(Cc1ccccc1Cl)c1ccc(C(=O)NCc2cccnc2)cc1	12.1%
